From PubChem BioAssay
A number with no mark means an inactive call. For some of these results: Entries with a potency or affinity are not part of this list. Calls of active or inactive are those of the source. Unless noted, no rule for the calls is given here.

Columns and labels:
[1] = antimalarial activity against Dd2 strain (AID 2302;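 active = growth inhibition above 50% at the single 2 µM test dose, taken to imply half-maximal potency below 2 µM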;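 also: 0% = DMSO untreated growth and 100% = chloroquine plus artemisinin killed control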); settings: P. falciparum Dd2 in RBCs, LDH growth readout, 72 h; at 2 µM; stronger effect = higher value
[2] = HepG2 cytotoxicity, primary screen, cytotoxicity control for P. falciparum antimalarial project, cell-based, ATP luminescence (AID 2303;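 active = inhibition above 50%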;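 also: 0% = DMSO wells and 100% = digitonin-killed cells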); settings: HepG2 viability, 24-48 h, at 10 µM, stronger effect = higher value
[3] = target: L-lactate dehydrogenase (Plasmodium falciparum (isolate CDC / Honduras)) (UniProt Q27743); test: PfLDH activity inhibition – cell lysate, 3D7 strain, counter-screen for P. falciparum growth inhibition project (AID 2304);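 also: 0% = vehicle and 100% = reference inhibitor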; settings: P. falciparum 3D7 crude extract, LDH APAD/NBT absorbance; at 2 µM; stronger effect = higher value
[4] = inhibition of 3D7 malaria parasite growth – strain 3D7 (AID 2306);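 also: 0% = DMSO wells and 100% = chloroquine plus artemisinin control wells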; settings: P. falciparum 3D7 erythrocytic growth, LDH absorbance, 72 h; at 2 µM; stronger effect = higher value
[5] = target: Calcium-dependent protein kinase 1 (Plasmodium falciparum (isolate 3D7)) (UniProt P62344); test: PfCDPK1 kinase inhibitors, biochemical, TCAMS library (AID 1159585; cut-off not given, nearly all actives have IC50 up to about 0.98 µM;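 also: inhibitors leave more ATP so luminescence rises with inhibition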); settings: recombinant PfCDPK1, Kinase-Glo ATP depletion luminescence
[6] = target: Plasmodium falciparum protein kinase 6 (PK6, PF3D7_1337100) (UniProt Q8IDW1); test: PfPK6 kinase inhibitors, biochemical, TCAMS library (AID 1159586); settings: recombinant PfPK6, Kinase-Glo ATP depletion luminescence
[7] = target: Protein kinase 7 (PK7), Plasmodium falciparum 3D7 (PF3D7_0213400) (UniProt Q7YTF7); test: inhibition of Plasmodium PK7 catalytic activity – biochemical, TCAMS antimalarial set, Kinase-Glo luminescence (AID 1159587); settings: recombinant PfPK7, Kinase-Glo ATP depletion luminescence
[8] = target: Calcium-dependent protein kinase 4 (Plasmodium falciparum (isolate 3D7)) (UniProt Q8IBS5); test: PfCDPK4 kinase inhibitors, biochemical, TCAMS library (AID 1159588; cut-off not given, nearly all actives have IC50 up to about 0.91 µM); settings: recombinant PfCDPK4, Kinase-Glo ATP depletion luminescence
Chain of Calcium-dependent protein kinase 4 (Plasmodium falciparum (isolate 3D7)) (Q8IBS5 whole entry, looked up): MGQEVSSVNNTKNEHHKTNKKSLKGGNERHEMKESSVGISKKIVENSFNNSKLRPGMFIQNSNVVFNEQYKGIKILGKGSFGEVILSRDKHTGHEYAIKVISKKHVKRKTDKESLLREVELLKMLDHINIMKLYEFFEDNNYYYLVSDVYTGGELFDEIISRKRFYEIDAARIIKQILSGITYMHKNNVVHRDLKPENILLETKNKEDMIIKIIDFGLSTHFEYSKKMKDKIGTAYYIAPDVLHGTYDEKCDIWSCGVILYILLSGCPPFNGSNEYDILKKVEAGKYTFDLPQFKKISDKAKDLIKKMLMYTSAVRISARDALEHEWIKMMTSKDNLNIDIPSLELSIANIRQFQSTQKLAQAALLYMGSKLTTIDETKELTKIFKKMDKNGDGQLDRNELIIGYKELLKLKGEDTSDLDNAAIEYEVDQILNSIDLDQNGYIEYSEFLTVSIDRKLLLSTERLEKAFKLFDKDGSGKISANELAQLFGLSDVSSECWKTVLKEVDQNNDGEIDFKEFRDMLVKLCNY

Chain of Plasmodium falciparum protein kinase 6 (PK6, PF3D7_1337100) (Q8IDW1 1-305): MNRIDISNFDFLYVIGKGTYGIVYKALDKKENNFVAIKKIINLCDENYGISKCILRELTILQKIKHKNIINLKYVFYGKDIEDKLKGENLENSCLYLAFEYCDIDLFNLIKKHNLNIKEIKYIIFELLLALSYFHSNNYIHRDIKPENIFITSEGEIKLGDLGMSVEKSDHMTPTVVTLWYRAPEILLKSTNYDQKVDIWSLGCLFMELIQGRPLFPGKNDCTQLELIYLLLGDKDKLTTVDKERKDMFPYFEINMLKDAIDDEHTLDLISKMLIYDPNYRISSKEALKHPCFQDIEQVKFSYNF
Chain of L-lactate dehydrogenase (Plasmodium falciparum (isolate CDC / Honduras)) (Q27743 whole entry, looked up): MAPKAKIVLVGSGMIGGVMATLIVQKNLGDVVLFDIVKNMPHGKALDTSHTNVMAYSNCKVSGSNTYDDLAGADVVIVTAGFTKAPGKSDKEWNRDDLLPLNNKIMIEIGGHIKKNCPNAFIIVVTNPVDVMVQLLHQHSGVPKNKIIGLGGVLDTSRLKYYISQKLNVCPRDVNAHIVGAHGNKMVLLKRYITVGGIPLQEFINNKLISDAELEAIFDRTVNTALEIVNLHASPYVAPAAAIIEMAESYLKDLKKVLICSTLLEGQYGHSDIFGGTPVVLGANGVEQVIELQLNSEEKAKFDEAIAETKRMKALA
Chain of Protein kinase 7 (PK7), Plasmodium falciparum 3D7 (PF3D7_0213400) (Q7YTF7 1-343): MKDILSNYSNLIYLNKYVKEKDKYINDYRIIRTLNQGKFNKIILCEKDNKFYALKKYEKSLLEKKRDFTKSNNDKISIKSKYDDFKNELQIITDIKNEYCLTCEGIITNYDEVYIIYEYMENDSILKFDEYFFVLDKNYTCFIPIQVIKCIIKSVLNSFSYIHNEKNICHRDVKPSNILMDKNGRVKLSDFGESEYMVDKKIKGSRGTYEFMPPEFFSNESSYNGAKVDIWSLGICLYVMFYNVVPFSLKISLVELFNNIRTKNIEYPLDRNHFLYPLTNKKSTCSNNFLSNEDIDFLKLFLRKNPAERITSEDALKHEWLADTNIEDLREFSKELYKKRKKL
Chain of Calcium-dependent protein kinase 1 (Plasmodium falciparum (isolate 3D7)) (P62344 whole entry, looked up): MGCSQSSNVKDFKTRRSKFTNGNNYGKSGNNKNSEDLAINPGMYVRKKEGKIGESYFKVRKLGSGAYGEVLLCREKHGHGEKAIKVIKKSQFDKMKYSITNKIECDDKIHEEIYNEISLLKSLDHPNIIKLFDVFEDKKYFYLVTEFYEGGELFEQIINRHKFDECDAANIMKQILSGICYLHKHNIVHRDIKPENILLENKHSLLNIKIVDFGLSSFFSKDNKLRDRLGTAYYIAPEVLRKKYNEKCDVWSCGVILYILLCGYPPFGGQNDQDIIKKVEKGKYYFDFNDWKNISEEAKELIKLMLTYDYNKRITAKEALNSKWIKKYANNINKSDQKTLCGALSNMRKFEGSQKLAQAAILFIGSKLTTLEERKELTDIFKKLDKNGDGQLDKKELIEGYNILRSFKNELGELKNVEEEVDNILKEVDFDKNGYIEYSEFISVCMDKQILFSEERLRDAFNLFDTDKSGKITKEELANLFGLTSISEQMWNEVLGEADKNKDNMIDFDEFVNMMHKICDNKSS

SMILES	growth inhibition [1]	inhibition [2]	inhibition [3] [%]	growth inhibition [4]	outcome [5]	outcome [6]	outcome [7]	outcome [8]
COc1ccc(-c2ccc(NC(=O)c3ccc(C#N)cc3)cc2)cc1CN(C)CCO	44%	41%	9	99% (active)	inactive	inactive	inactive	inactive
O=C(CN1CCCCC1)Nc1ccc(Nc2nccc(NCC(O)c3ccccc3)n2)cc1 (stereo not given)	95% (active)	62% (active)	3	101% (active)	inactive	inactive	inactive	inactive
c1ccc(Oc2ccc(Nc3ccnc(Nc4cccc(CNCCCN5CCOCC5)c4)n3)cc2)cc1	50% (active)	-1%	-1	100% (active)	inactive	inactive	inactive	inactive
N=C(N)CCN(Cc1ccccc1)c1ccc(Cl)cc1	98% (active)	1%	4	98% (active)	inactive	inactive	inactive	inactive
COc1ccc(N2CCN(CCCCNC(=O)c3ccc(NC(=O)c4ccc(C(F)(F)F)cc4)cc3)CC2)c(OC)c1	8%	4%	6	100% (active)	inactive	inactive	inactive	inactive
CCCNCc1ccc(-c2ccc(CN(CC3CCCO3)C(=O)COc3ccccc3Cl)cc2)nc1 (stereo not given)	11%	5%	-3	89% (active)	inactive	inactive	inactive	inactive
CN1CCC(N2CCN(Cc3cccc(-c4ccc(-c5nc6ccccc6[nH]5)cc4)c3)CC2)CC1	99% (active)	56% (active)	-7	100% (active)	inactive	inactive	inactive	inactive
CC(C)(C)c1ccc(NC(=O)c2ccc(CN3CCCN(Cc4cccc(F)c4)CC3)cc2)cc1	8%	51% (active)	-2	90% (active)	inactive	inactive	inactive	inactive
O=C(Nc1ccc(Cl)cc1)c1ccc(CN2CCCN(Cc3cccc(O)c3)CC2)cc1	69% (active)	52% (active)	4	100% (active)	inactive	inactive	inactive	inactive
CN(C)CCOc1ccc2c(=O)cc(CCc3cccc(F)c3F)n(CC(=O)N(C)Cc3ccc(-c4ccc(C(F)(F)F)cc4)cc3)c2c1	60% (active)	33%	2	90% (active)	inactive	inactive	inactive	inactive
CN1CCCC(CN2CCN(Cc3ccc(-c4ccc(-c5nc6ccc(F)cc6[nH]5)s4)cc3)CC2)C1 (stereo not given)	100% (active)	73% (active)	-2	101% (active)	inactive	inactive	inactive	inactive
CN(Cc1ccncc1)C(Cc1ccccc1)C1CCN(Cc2ccc(O)c(Cl)c2)CC1 (stereo not given)	97% (active)	22%	-4	96% (active)	inactive	inactive	inactive	inactive
CCc1cc(C(=O)c2cccc(C)c2)c(NC(=O)CN2CCN(C(=O)c3ccco3)CC2)s1	85% (active)	-13%	-5	91% (active)	inactive	inactive	inactive	inactive
O=C(Nc1ccc(S(=O)(=O)N2CCCC2)cc1)c1cc(-c2cccnc2)nc2ccc(Cl)cc12	95% (active)	4%	-6	97% (active)	inactive	inactive	inactive	inactive
CC(C)(C)c1ccc(CN2CCC(CNC(=O)c3cc(-c4cccc(F)c4)cs3)C2)cc1 (stereo not given)	55% (active)	32%	3	100% (active)	inactive	inactive	inactive	inactive
COc1ccc(NC(=O)c2ccc(-c3nc(-c4cccc(C(F)(F)F)c4)cs3)cc2)cc1N1CCN(C)CC1	59% (active)	29%	6	98% (active)	inactive	inactive	inactive	inactive
Cc1cc(O)c(CN2CCN(Cc3cccs3)CC2)cc1C(C)C	97% (active)	7%	-2	98% (active)	inactive	inactive	inactive	inactive
O=C(NCCCCN1CCC(O)(c2ccc3c(c2)OCO3)CC1)c1ccc(NC(=O)c2ccc(Cl)cc2)cc1	6%	15%	-1	86% (active)	inactive	inactive	inactive	inactive
CCCCc1ccc(-c2c(N)nc(N)nc2CC)cc1	0%	63% (active)	-1	95% (active)	inactive	inactive	inactive	inactive
NC1CCN(CCc2ccc(NS(=O)(=O)c3ccc(-c4ccccc4)cc3)cc2)CC1	19%	17%	0	100% (active)	inactive	inactive	inactive	inactive
